HPGD block: inhibitors of human 15-hydroxyprostaglandin dehydrogenase (HPGD). P15428. purified HPGD, NADH fluorescence kinetic, PGE2 substrate. Potency, µM, usual class: inhibitors. 150,000 compounds, 4.3% hits. AID 894
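NADH formation kinetics: reaction with 30 uM PGE2 and 1 mM NAD+ (final), 20 nM enzyme, Tris-HCl pH 8 with Tween 20, after 15 min compound preincubation at room temperature. Fluorescence change, last versus first of five reads.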
ALDH1A1 block: inhibitors of human aldehyde dehydrogenase 1A1; P00352; Purified ALDH1A1, NADH fluorescence, propionaldehyde substrate; Potency, µM (top dose mostly 75.3 µM), actives largely listed as inhibitors; 220,000 compounds, 7.3% hits
Target sequence (P00352 whole entry, looked up): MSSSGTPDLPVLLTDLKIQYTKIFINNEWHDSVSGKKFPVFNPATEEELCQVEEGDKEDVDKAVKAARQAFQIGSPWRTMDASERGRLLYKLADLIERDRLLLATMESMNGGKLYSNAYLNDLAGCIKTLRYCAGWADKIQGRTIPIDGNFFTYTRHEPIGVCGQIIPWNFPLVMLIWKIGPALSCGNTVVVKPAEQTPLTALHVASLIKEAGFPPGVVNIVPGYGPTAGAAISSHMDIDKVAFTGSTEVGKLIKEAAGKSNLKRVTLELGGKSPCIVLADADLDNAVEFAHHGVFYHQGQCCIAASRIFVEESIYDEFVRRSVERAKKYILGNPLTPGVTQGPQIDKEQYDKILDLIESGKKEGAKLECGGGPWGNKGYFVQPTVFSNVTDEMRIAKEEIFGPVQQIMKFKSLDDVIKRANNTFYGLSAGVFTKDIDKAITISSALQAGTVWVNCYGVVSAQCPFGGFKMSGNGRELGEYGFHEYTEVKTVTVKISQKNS
HTT cytoprotect: cytoprotection in Huntington HTT-Q103 PC12 cell model | PC12 HTT-Q103 induced, cytoprotection, ATP luminescence, 40 h | Potency, µM (top dose mostly 56.4 µM), most hits filed as activators | 230,000 compounds, 0.14% hits | AID 1471; active = well fitted curve in the direction sought with a large enough effect; inconclusive = small, poorly fitted or top-dose-only effect, or another doubt; inactive = no such curve, though single readings can be large; an effect the other way counts as inactive or inconclusive; note: nearly all actives have a fitted effect of over 45% in size
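PC12 cells stably carrying ecdysone-inducible Htt exon 1 (Q103)–GFP were induced with 100 nM tebufenozide (final) alongside library compounds in a dose series. Cytoprotection was scored as retained ATP by ATPlite luminescence.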
JMJD2E inh: JMJD2E (human) inhibition; 230,000 compounds, 1.6% hits; AID 2147; JMJD2E catalytic domain, FDH-coupled NADH fluorescence (FDH is formaldehyde dehydrogenase); Potency, µM (titrated, usually from 57.1 µM), most hits filed as inhibitors; note: nearly all actives have a fitted effect of over 50% in size
HttQ103 aggreg: inhibitors of mutant huntingtin aggregate formation in PC12 cells | AID 1688 | Potency, µM (top dose mostly 46.1 µM), actives largely listed as inhibitors | PC12 HttQ103-GFP aggregates, Acumen cytometry, 40 h | 220,000 compounds, 1.1% hits; active = well fitted curve in the direction sought with a large enough effect; inconclusive = small, poorly fitted or top-dose-only effect, or another doubt; inactive = no such curve, though single readings can be large; an effect the other way counts as inactive or inconclusive; note: nearly all actives have a fitted effect of over 60% in size
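Multiplexed with ATP-based cell death, this channel scores GFP aggregates in PC12 cells expressing inducible HTTex1-Q103-GFP. Induction used 100 nM tebufenozide; compounds were tested in concentration series.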
LMNA splice mod: LMNA splicing modulation | HeLa LMNA splicing GFP/RFP minigene ratio, 48 h | Potency, µM (series often up to 46.1 µM), most hits filed as inhibitors | 200,000 compounds, 0.01% hits; active = well fitted inhibition curve with a large enough effect in the signal ratio, with a control signal flat, not every such curve was filed as active; inconclusive = small, poorly fitted or top-dose-only effect, or effect the other way, or a change in a side signal; the % refers to the signal ratio
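S3 HeLa cells stably expressing lamin A-EGFP splicing minigene plus DsRed2, 600 cells/well, 48 h compound exposure at 37C. Laser-scanning cytometry; analysed as GFP (500-530 nm)/RFP (575-640 nm) total intensity ratio; 0.5% DMSO vehicle.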
Hits are given with their value; n = inactive; u = inconclusive; x = not tested or not shown; [ ] = remark or other dose. Shown are actives, neighbours in structure and some others; about 9.2% of the full set was active somewhere. Unless noted, calls come from the whole dose curve; as a rule, active = well fitted inhibition curve with a large enough effect (not every such curve was filed as active); inconclusive = small, poorly fitted or top-dose-only effect, or another doubt; inactive = no such curve, though single readings can be large or run the other way.

SMILES | HPGD block | ALDH1A1 block | HTT cytoprotect | JMJD2E inh | HttQ103 aggreg | LMNA splice mod
Cc1ccc(C)c(N2CCN(C(=O)Cn3c(=O)c4cccn4c4ccc(F)cc43)CC2)c1 | x | x | x | x | x | n
Cc1cccc(NC(=O)Cn2cc(S(=O)(=O)N3CCCC3)c(S(=O)(=O)N3CCCC3)c2)c1C | x | x | x | x | x | n
Cc1ccccc1-n1c([C@@H]2C[C@H]2c2ccccc2)n[nH]c1=S | x | u | n[10 µM] | n | n[9.22 µM] | x
Cc1nn2c(nc(N3CCCCC3)c3ccccc32)c1C=O | u | n | n[10 µM] | n | n | n
O=C(C1=C[C@H](C2CC2)C[C@H](OCCCCO)O1)N1CCOCC1 | x | u | n[10 µM] | n | n[9.22 µM] | x
CCOC(=O)c1cn(CC)c2ccc(S(=O)(=O)N3CC(C)CC(C)C3)cc2c1=O (stereo not given) | n | n | n | n | n | n
O=C1[C@@H]2[C@@H]3C=C[C@H]([C@@H]2C(=O)N1CN1CCSCC1)[C@@H]1[C@@H]2C(=O)N(CN4CCSCC4)C(=O)[C@@H]2[C@H]31 | x | x | n[10 µM] | x | x | x
N#Cc1c(NC(=O)c2cc(-n3cnnc3)ccc2Cl)sc2c1CCCC2 | n | 12.6µM | n[0.074 µM] | n | n | u
Cc1cccc2cc(C(c3nnnn3CC3CCCO3)N3CCc4ccccc4C3)c(=O)[nH]c12 (stereo not given) | n | 13µM | n | u | n | n
CC1CCCN(c2nc(NCc3ccco3)nc(N)c2[N+](=O)[O-])C1 (stereo not given) | n | 2µM | n[10 µM] | n | n | u
Cc1cc2c(cc1S(=O)(=O)NCc1ccc(F)cc1)n(C)c(=O)c(=O)n2C | x | x | x | x | x | n
CCOC(=O)C1=C(CC)OC(N)=C(C#N)C1c1ccc(OC)c(OC)c1OC (stereo not given) | x | n | n | n | n | x
CCOC(=O)NC1(Nc2ccc(Cl)cn2)Oc2ccccc2O1 | n | 13µM | n[4.97 µM] | 25µM | n[9.22 µM] | u
COc1ccc(S(=O)(=O)Cc2ccc(C(=O)N3CCN(C(=O)c4ccco4)CC3)o2)cc1 | n | 5.97µM | n | n | n | n
CCOc1cc(C(=O)OCC(=O)NCc2ccco2)cc(OCC)c1OCC | n | n | n[10 µM] | n | n | n
CCC(CC)C(=O)Nc1cccc(/C(C)=N/NC(=O)c2ccccc2Cl)c1 | n | 12.6µM | n | n | n | n
c1ccc(-c2noc(CSc3nnc(Cc4cccs4)n3-c3ccccc3)n2)cc1 | n | u | n[0.074 µM] | n | n | u
COC(=O)[C@@]1(C)C=C[C@@H](Cc2ccccc2)N1C(=O)c1ccccc1 | n | n | n | n | x | x
COc1ccc2c(c1)-c1nc(/N=C/c3c(O)ccc4ccccc34)sc1CC2 | u | 18µM | n[10 µM] | u | n | n
Cc1cc(-c2n[nH]c(=S)n2/N=C/c2ccc(Br)s2)n[nH]1 | 13µM | n | n[10 µM] | n | u | n
CCOC(=O)c1c(C)c(C(=O)N2CCCCCC2)c(C)n1CC | 13µM | n | n[10 µM] | n | n | n
Cc1cccc(CN2CCc3c(OCC(=O)NCc4ccco4)cccc3C2=O)c1 | n | 22µM | n[10 µM] | n | n | n
Cc1ccc(-n2cc(C(=O)c3cc(Cl)ccc3O)cc(C#N)c2=O)cc1 | n | n | n[10 µM] | u | 13µM | u
CC(=O)CSCc1ccccn1 | n | 3.5µM | n[10 µM] | x | x | x
O=C(CCSc1nc(-c2ccco2)cc(C(F)(F)F)n1)N1CCCc2ccccc21 | u | 17.8µM | n | n | u | n
SMILES | HPGD block | ALDH1A1 block | HTT cytoprotect | JMJD2E inh | HttQ103 aggreg | LMNA splice mod
Cc1cc(NS(=O)(=O)c2ccc(N)cc2)nc(C)n1 | x | x | n | x | n | n
CCCSC1=NC2(CCN(C(=O)NC3CCCCC3)CC2)N=C1c1ccc(C)cc1 | x | x | x | x | x | n
C=Cc1ccccn1 | n | n | n | x | x | x
CCC(=O)OCCNc1cc(Sc2nccn2C)c2nonc2c1[N+](=O)[O-] | u | n | n[10 µM] | n | 7.08µM | u
C/C(=N\NC(=O)CNc1ccc(F)cc1)c1cc2ccccc2o1 | x | 11µM | n[10 µM] | n | n | n
CCCC[C@H]1C[C@@H]1[C@@H]1N(P(=O)(c2ccccc2)c2ccccc2)C[C@@](O)(c2ccccc2)CC12CC2 | n | n | n | n | x | x
Cc1cc(C(=O)NCc2ccccc2Cl)n(-c2ccccc2)n1 | x | x | n[10 µM] | n | n[9.22 µM] | x
CC(C)CC(=O)Nc1ccc([N+](=O)[O-])cc1Cl | x | n | n[10 µM] | n | n[9.22 µM] | n

Screens as filed in PubChem BioAssay.
